# High-throughput results (PubChem BioAssay)
# An excerpt weighted towards active compounds, which were near 4.5% of everything screened.
# Mtb FBA inh – Mtb FBA enzyme inhibitors, primary screen, biochemical, fluorescence, strain H37Rv | Fructose-bisphosphate aldolase (Mycobacterium tuberculosis (strain ATCC 25618 / H37Rv)), … | purified M. tuberculosis FBA, fluorescence read-out | inhibition, % at 1 µM | 2.3% of 360,000 active | AID 588726, 2011; in the data active means inhibition above about 27%;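 further: 0% = vehicle and 100% = reference inhibitor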
# Target sequence (P9WQA3 whole entry, looked up): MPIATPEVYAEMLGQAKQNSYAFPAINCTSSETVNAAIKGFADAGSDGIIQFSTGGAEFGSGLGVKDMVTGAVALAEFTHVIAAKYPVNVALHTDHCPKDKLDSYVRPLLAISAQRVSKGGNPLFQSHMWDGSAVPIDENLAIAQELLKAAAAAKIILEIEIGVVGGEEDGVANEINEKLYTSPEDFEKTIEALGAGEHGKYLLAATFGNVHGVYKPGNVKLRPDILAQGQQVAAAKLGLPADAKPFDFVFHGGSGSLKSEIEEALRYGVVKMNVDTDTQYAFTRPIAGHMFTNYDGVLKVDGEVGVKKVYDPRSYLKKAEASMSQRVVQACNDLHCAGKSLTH
# PfHsp40 rescue – rescue of yeast from PfHsp40 toxicity, primary screen, S. cerevisiae, ATP luminescence; S. cerevisiae expressing PfHsp40, growth rescue; growth rescue, % at 12.5 µM; 0.68% of 340,000 active; in the data active means growth rescue above about 28%, passing the limit was not always enough; inconclusive means no clear call, values can overlap the other calls;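 further: yeast W303a lacking pdr1 and pdr3 grown in galactose medium; growth measured after three days at 30 °C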
# BJeLR lethal – MLPCN primary cell-based screen for lethality selective to Ras in HRASV12 cells. BJeLR (HRASV12) viability, CellTiter-Glo ATP luminescence, 48 h. inhibition, % (no concentration beside the values). 0.17% of 300,000 active. AID 1554, 2009; in the data active means inhibition above about 50%; inconclusive means no clear call, values can overlap the other calls
# GDH-TPI inh – GDH-TPI coupling enzyme inhibitors, primary screen, artefact control for M. tuberculosis FBA inhibitor project, biochemical, absorbance, full deck; GDH-TPI coupled enzyme counterscreen, NADH absorbance; inhibition, % at 4.8 µM; 1.2% of 360,000 active; in the data active means inhibition above about 30%;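 further: 0% = DMSO wells and 100% = wells lacking the enzyme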
# PrP 5UTR inh – inhibition of PrP 5' UTR reporter expression. cell-based PrP 5' UTR mRNA reporter, plate reader. inhibition, % (concentration not given with the values). 0.35% of 340,000 active; in the data active means inhibition above about 52%; further: 0 = median of the neutral control wells
# PrPC surface inh – inhibitors of human cell surface prion protein PrPC, primary screen, cell-based, TR-FRET; TR-FRET read-out; 0.43% of 370,000 active; inhibition, % at 13.8 µM; Major prion protein (Homo sapiens), P04156; in the data active means inhibition above about 24%; further: 0% = median of the test wells and 100% = reference compound wells
# PrP UTR cherry – prion 5' UTR mRNA inhibition, cherry-pick retest | cell-based prion protein 5' UTR reporter, plate reader | shares compounds with PrP 5UTR inh | 48% of 1,100 active | inhibition, % at 2.5 µM; in the data active means inhibition above about 54%; inconclusive means no clear call, values can overlap the other calls
# Numbers without * were called inactive; ? = inconclusive; · = not tested or not shown.
SMILES,Mtb FBA inh,PfHsp40 rescue,BJeLR lethal,GDH-TPI inh,PrP 5UTR inh,PrPC surface inh,PrP UTR cherry
CC1CCCN(c2ccc([N+](=O)[O-])cc2C(=O)c2ccccc2)C1 (stereo not given),-7,-1,58*,10,61*,7,80*
CC[C@H](C)NC(=O)CCCCCn1c(=S)[nH]c2c([nH]c3ccc(OC)cc32)c1=O,4,-1,-6,2,66*,-1,-15
O=S(=O)(SC1=NCCN1)c1ccccc1,-2,-2,·,8,-8,-3,·
COc1cc(/C=N/NC(=O)C(N)=O)ccc1OCC(=O)N1C(C)CCCC1C (stereo not given),2,-1,0,11,7,-1,·
CC(=O)c1ccn(S(=O)(=O)c2ccccc2)c1,2,0,5,4,-3,-2,·
O=C(C[n+]1cn(C(F)F)c2ccccc21)c1ccc(OC(F)F)cc1,6,3,-1,-4,-12,0,·
COC(=O)[C@]12C[C@H](CC(=O)N3CCOCC3)C(=O)N(Cc3cccc4ccccc34)C1=C[C@H](C(C)C)O[C@@H]2C1CC1,·,·,·,·,·,4,·
CC(C)OC(=O)c1sc2nc(-c3ccccc3)ccc2c1N,9,1,3,19,54*,-6,20
C=CCNC(=S)N/N=C/c1ccc(-c2cc(Cl)ccc2Cl)o1,-4,0,0,27,-11,0,·
Cc1cc(C(=O)CSc2nnc3ccccn23)c(C)n1-c1ccccc1,3,-2,-3,14,67*,-7,85*
NC(=O)c1nn(-c2ccccc2)nc1NC(=O)CN1CCCC1,25,1,9,0,-10,3,·
O=c1c2ccccc2nc2c3ccccc3c(NCc3cccnc3)nn12,2,0,13,3,1,-1,·
S=c1sc2c(N3CCN(Cc4ccccc4)CC3)ncnc2n1-c1ccccc1,2,0,3,6,-15,-3,·
CC1CCc2c(sc(NC(=O)CSc3ncn[nH]3)c2C#N)C1 (stereo not given),-2,1,-4,5,70*,4,79*
CCCOc1ccccc1C1CC(=O)Nc2cc3c(cc21)OCCO3 (stereo not given),-2,0,26,0,70*,·,80*
Cc1nc2c(ccc3c([N+](=O)[O-])cccc32)c(C)c1C,-1,0,-1,0,71*,-5,-53
COc1cccc(NC(=O)CSc2nnc(-c3cc(C)n(-c4ccccc4)c3C)o2)c1,1,10,8,3,57*,2,24
Cc1ccc(/C=C/S(=O)(=O)NCc2ccc(F)cc2)cc1,14,4,-1,1,-30,-2,·
CC1OC(OC2C(O)CC(OC3C(O)CC(OC4CCC5(C)C(CCC6C5CCC5(C)C(C7=CC(=O)OC7)C(O)CC65O)C4)OC3C)OC2C)CC(O)C1O (stereo not given),1,1,·,4,94*,2,86*
O=C(c1ccccc1)N1CCSc2sccc2C1=O,1,-1,9,1,58*,1,40
Cc1ccc(-n2c(SCC(=O)Nc3ccc(S(=O)(=O)Nc4cc(C)nc(C)n4)cc3)nnc2-c2ccc(C(C)(C)C)cc2)cc1,·,·,·,·,·,0,·
CC(C)CCN(C)C1CCN(C(=O)Nc2ccccc2)CC1,·,·,·,·,·,-7,·
N#Cc1c(NC(=O)CSc2ncn[nH]2)sc2c1CCCC2,1,2,0,3,68*,9,67*
COc1ccc(CCN2CC(C(=O)NCc3ccc(F)cc3)CC2=O)cc1OC (stereo not given),2,1,-2,-1,-16,4,·
CN(C(=O)CSc1nc(-c2ccccc2)cs1)C1CCS(=O)(=O)C1 (stereo not given),-2,0,-6,0,85*,0,-30
SMILES,Mtb FBA inh,PfHsp40 rescue,BJeLR lethal,GDH-TPI inh,PrP 5UTR inh,PrPC surface inh,PrP UTR cherry
C[C@@H](CCCCC1(C)OCCO1)CCC(=O)N(c1ccccc1)c1ccccc1,·,·,·,·,·,1,·
COc1cc(C(=O)N2CCN(c3ccccc3)CC2)c2ccccc2n1,-3,1,·,9,75*,2,88*
Cc1ccc(NS(=O)(=O)c2ccc3c(c2)NC(=O)CCS3)cc1F,-2,1,7,1,-9,8,·
CC(C)(C)OC(=O)N1CCC(c2ccc[nH]2)(c2c[nH]c3ccccc23)CC1,·,·,·,·,·,5,·
Cc1ccc(S(=O)(=O)N2CCN(C(=O)CCn3cncn3)CC2)cc1,0,-1,3,4,-20,3,·
CN(CC(=O)NCCc1ccc(S(N)(=O)=O)cc1)CC(=O)Nc1ccccc1C(F)(F)F,-3,0,·,-5,-4,1,·
CCOCCOC(=O)c1[nH]c2c(c1C)C(=O)CC(c1cccs1)C2 (stereo not given),-3,1,65*,6,65*,9,87*
Cc1cccc(N(CC(=O)NC2CCCCC2)C(=O)CCCC(=O)Nc2ccccn2)c1C,0,0,5,-1,-22,2,·
Cc1nc2ncccn2c1-c1csc(Nc2ccc(N(C)C)cc2)n1,-1,0,35,17,60*,5,90*
COc1ccc(-c2cc(=O)oc3cc(OC(C)C(=O)NC4CC4)ccc23)cc1 (stereo not given),1,0,8,4,-25,-1,·
CC(C)(O)/C=C/C(=O)[C@](C)(O)C1[C@H](O)C[C@@]2(C)C3CC=C4C(C[C@H](O)[C@@H](O)C4(C)C)[C@]3(C)C(=O)C[C@]12C (stereo not given in full),2,3,·,-1,65*,·,75*
O=C1CC(SC(=NCc2ccc3c(c2)OCO3)Nc2ccccc2)C(=O)N1 (stereo not given),-1,4,-2,10,73*,-4,-15
COc1ccc(Cl)cc1NC(=O)/C=C\C(=O)O,-1,-2,-5,1,70*,0,-10
O=C1[C@H]2C[C@@]3(n4ccc5ccccc54)c4ccccc4N(S(=O)(=O)c4ccccc4)[C@H]3N2C(=O)CN1Cc1ccccc1,·,·,·,·,·,12,·
O=C(NNS(=O)(=O)c1ccc2ccccc2c1)c1cc(-c2ccccn2)nc2ccccc12,-1,-1,-3,9,-12,-8,·
